Measurements: PubChem BioAssay (NCATS)
Records with an inconclusive call do not appear. Active and inactive are the calls of the source. Calls follow the shape of the dose curve; as a rule, active = well fitted inhibition curve with a large enough effect; inconclusive = small, poorly fitted or top-dose-only effect; inactive = flat fitted curve, though single readings scatter. Numbered stars: 1 amine (or outer) side, 2 acyl side, 3 side chain; on linkers, the order of the positions; unused ones are H or OH. Bridge positions count the residues as written; N and C are the ends. Square brackets hold non-standard residues; d marks the D form. Peptide text beside a SMILES is read from it. * marks the point of attachment. ξ: configuration not given here. ΔAla(Z-3-ureido) = NC(=O)N/C=C(\N)C(=O)O; ξDab(CH2SO3H) = NC(CCNCS(=O)(=O)O)C(=O)O; X1 = NC1=NCCC(C(N[*:1])C(=O)[*:2])N1; Heptanoyl(6-Me) = CC(C)CCCCC(=O)*; ξβ3hOrn = NCCCC(N)CC(=O)*; Orn = NCCC[CH](N)C(=O)O; Dab = NCC[CH](N)C(=O)O; Dap = NC[CH](N)C(=O)O

What was measured:
[1] = molecular target: Luciferin 4-monooxygenase (Photinus pyralis) (UniProt P08659); assay: Biochemical firefly luciferase enzyme assay for NPC (AID 624030);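 also: purified P. pyralis luciferase at 10 nM with luciferin and ATP substrate; nearly all actives have a fitted effect of over 70% in size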
Luciferin 4-monooxygenase (Photinus pyralis), sequence (P08659 whole entry, looked up): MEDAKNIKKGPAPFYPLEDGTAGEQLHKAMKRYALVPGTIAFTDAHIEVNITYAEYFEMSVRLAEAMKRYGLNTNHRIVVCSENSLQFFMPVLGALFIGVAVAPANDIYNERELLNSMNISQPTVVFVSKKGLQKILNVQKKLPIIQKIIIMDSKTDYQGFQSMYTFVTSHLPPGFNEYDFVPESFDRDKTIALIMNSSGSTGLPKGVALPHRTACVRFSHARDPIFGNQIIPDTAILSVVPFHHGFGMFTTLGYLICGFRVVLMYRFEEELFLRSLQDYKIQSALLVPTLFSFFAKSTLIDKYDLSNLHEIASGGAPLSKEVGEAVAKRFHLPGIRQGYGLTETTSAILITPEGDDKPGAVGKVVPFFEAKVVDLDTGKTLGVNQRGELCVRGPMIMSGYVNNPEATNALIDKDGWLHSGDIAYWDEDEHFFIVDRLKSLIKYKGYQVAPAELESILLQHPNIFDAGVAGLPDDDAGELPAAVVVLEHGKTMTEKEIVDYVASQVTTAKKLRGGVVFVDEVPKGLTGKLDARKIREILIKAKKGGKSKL
Summary of the method: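 Direct inhibition of firefly luciferase enzyme (10 nM final, 50 mM Tris Acetate) assessed by luminescence within 5 minutes. Percent activity scaled between DMSO and PTC124 positive control, with concentration-effect curves classified by fit quality and response.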

[2] = tested on: 3D7; assay: qHTS profiling for inhibitors of Plasmodium falciparum proliferation (AID 504749); also: nearly all actives have a fitted effect of over 60% in size; also: potency is read from the fitted curve at half-maximal effect; details: P. falciparum in erythrocytes, SYBR Green DNA, 72 h; series mostly up to 28.7 µM
Summary of the method: (§1)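 Infected RBCs, 0.3% parasitemia/2.5% Hct final; cpd 72 h, 37 C, 5% CO2; lysis buffer with saponin/triton/SYBR Green I, o/n RT dark; FI 485/535; norm. to artemisinin (0.29 uM) and DMSO.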

[3] = tested on: AS120; assay: as above; details: P. falciparum in erythrocytes, SYBR Green DNA, 72 h; series mostly up to 28.7 µM
Summary of the method: as §1

[4] = tested on: ATS95; assay: as above; details: P. falciparum in erythrocytes, SYBR Green DNA, 72 h; series mostly up to 28.7 µM
Summary of the method: as §1

[5] = tested on: CP191; assay: as above; details: P. falciparum in erythrocytes, SYBR Green DNA, 72 h; series mostly up to 28.7 µM
Summary of the method: as §1

[6] = tested on: CP211; assay: as above; details: P. falciparum in erythrocytes, SYBR Green DNA, 72 h; series mostly up to 28.7 µM
Summary of the method: as §1

[7] = tested on: CP247; assay: as above; details: P. falciparum in erythrocytes, SYBR Green DNA, 72 h; series mostly up to 28.7 µM
Summary of the method: as §1

[8] = tested on: CP250; assay: as above; details: P. falciparum in erythrocytes, SYBR Green DNA, 72 h; series mostly up to 28.7 µM
Summary of the method: as §1

[9] = tested on: CP262; assay: as above; details: P. falciparum in erythrocytes, SYBR Green DNA, 72 h; series mostly up to 28.7 µM
Summary of the method: as §1

[10] = tested on: CP297; assay: as above; details: P. falciparum in erythrocytes, SYBR Green DNA, 72 h; series mostly up to 28.7 µM
Summary of the method: as §1

[11] = tested on: CP335; assay: as above; details: P. falciparum in erythrocytes, SYBR Green DNA, 72 h; series mostly up to 28.7 µM
Summary of the method: as §1

[12] = tested on: Dd2; assay: as above; details: P. falciparum in erythrocytes, SYBR Green DNA, 72 h; series mostly up to 28.7 µM
Summary of the method: as §1

[13] = tested on: ECU; assay: as above; details: P. falciparum in erythrocytes, SYBR Green DNA, 72 h; series mostly up to 28.7 µM
Summary of the method: as §1

[14] = tested on: GB4; assay: as above; details: P. falciparum in erythrocytes, SYBR Green DNA, 72 h; series mostly up to 28.7 µM
Summary of the method: as §1

[15] = tested on: N140; assay: as above; details: P. falciparum in erythrocytes, SYBR Green DNA, 72 h; series mostly up to 28.7 µM
Summary of the method: as §1

[16] = tested on: P93_24; assay: as above; details: P. falciparum in erythrocytes, SYBR Green DNA, 72 h; series mostly up to 28.7 µM
Summary of the method: as §1

[17] = tested on: PAD; assay: as above; details: P. falciparum in erythrocytes, SYBR Green DNA, 72 h; series mostly up to 28.7 µM
Summary of the method: as §1

[18] = tested on: SC27B; assay: as above; details: P. falciparum in erythrocytes, SYBR Green DNA, 72 h; series mostly up to 28.7 µM
Summary of the method: as §1

[19] = tested on: TAB113; assay: as above; details: P. falciparum in erythrocytes, SYBR Green DNA, 72 h; series mostly up to 28.7 µM
Summary of the method: as §1

[20] = tested on: TAB165; assay: as above; details: P. falciparum in erythrocytes, SYBR Green DNA, 72 h; series mostly up to 28.7 µM
Summary of the method: as §1

Measured: Potency

CNCC(=O)NC(CCCN=C(N)N)C(=O)NC(C(=O)NC(Cc1ccc(O)cc1)C(=O)NC(C(=O)NC(Cc1cnc[nH]1)C(=O)N1CCCC1C(=O)NC(C)C(=O)O)C(C)C)C(C)C (stereo not drawn)
inactive: all assays above

CC(N)C(=O)NCC(=O)NC1CSSCC(C(=O)O)NC(=O)C(CO)NC(=O)C(C(C)O)NC(=O)C(Cc2ccccc2)NC(=O)C(C(C)O)NC(=O)C(CCCCN)NC(=O)C(Cc2c[nH]c3ccccc23)NC(=O)C(Cc2ccccc2)NC(=O)C(Cc2ccccc2)NC(=O)C(CC(N)=O)NC(=O)C(CCCCN)NC1=O (stereo not drawn)
inactive: all assays above

Cn1cc(O)nc1NC(=O)Nc1cccc(Cl)c1
not listed: [5] | [8] | [9] | [14]
inactive: all other assays above

NCCCC(N)CC(=O)NCC1NC(=O)C(CO)NC(=O)C(N)CNC(=O)C(C2CCN=C(N)N2)NC(=O)/C(=C/NC(N)=O)NC1=O (stereo not drawn) (H-[Dap]S[Dap](ξβ3hOrn)[ΔAla(Z-3-ureido)][X1]; lactam 1-C; configuration not given here)
inactive: all assays above

CC(C)CC1NC(=O)C(CCCN)NC(=O)C(C(C)C)NC(=O)C2CCCN2C(=O)C(Cc2ccccc2)NC(=O)C(CC(C)C)NC(=O)C(CCCN)NC(=O)C(C(C)C)NC(=O)C2CCCN2C(=O)C(Cc2ccccc2)NC1=O (stereo not drawn) (cyclo(FPV[Orn]LFPV[Orn]L); configuration not given here)
active: [3] 2.8 nM | [4] 0.9 nM | [5] 2.8 nM | [6] 1.3 nM | [7] 2.8 nM | [8] 2 nM | [10] 1.2 nM | [11] 0.5 nM | [12] 1.1 nM | [13] 3.2 nM | [14] 0.5 nM | [15] 1.3 nM | [16] 2 nM | [17] 0.8 nM | [18] 6.3 nM | [19] 2.2 nM | [20] 1.3 nM
inactive: [1]

CCOC(=O)C(CS)NCCN[C@@H](CS)C(=O)OCC (stereo partly drawn)
inactive: all assays above

CCC(C)C1NC(=O)C(CCNCS(=O)(=O)O)NC(=O)C(NC(=O)C(CCNCS(=O)(=O)O)NC(=O)C(NC(=O)C(CCNCS(=O)(=O)O)NC(=O)CCCCC(C)C)C(C)O)CCNC(=O)C(C(C)O)NC(=O)C(CCNCS(=O)(=O)O)NC(=O)C(CCNCS(=O)(=O)O)NC(=O)C(C(C)CC)NC1=O (stereo not drawn) ({Heptanoyl(6-Me)}-[ξDab(CH2SO3H)]T[ξDab(CH2SO3H)][Dab][ξDab(CH2SO3H)]II[ξDab(CH2SO3H)][ξDab(CH2SO3H)]T; lactam 4-C; configuration not given here)
not listed: [8]
inactive: all other assays above

O=C(O)c1ccccc1-c1c2cc(Br)c(=O)c(Br)c-2oc2c(Br)c(O)c(Br)cc12
not listed: [1] | [10]
inactive: all other assays above

CCC1NC(=O)C(NC(=O)c2ncccc2O)C(C)OC(=O)C(c2ccccc2)NC(=O)C2CC(=O)CCN2C(=O)C(Cc2ccccc2)N(C)C(=O)C2CCCN2C1=O (stereo not drawn)
not listed: [3] | [12] | [13] | [14] | [15] | [16] | [17] | [20]
inactive: all other assays above
